Here are results for three molecules from PubChem BioAssay (EPA / NIEHS).

In general, AC50 refers to the concentration at which the activity in the assay is half-maximal.

The nature of test [1]: APR_HepG2_NuclearSize_24hr: Apredica 24-hour HepG2 Assay for Nuclear Size (AID 2282907). The settings on record: high-content imaging, actives raise or lower the signal. In outline: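 Nuclear size is measured by fluorescence high-content imaging of Hoechst-labelled HepG2 nuclei after 24 hr of treatment (0.39–200 uM, 0.5% DMSO). Cells are fixed in 3.7% formaldehyde before staining, and DMSO serves as the baseline for bidirectional curve fitting.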

Test [2] is described as follows: APR_HepG2_CellLoss_24hr: Apredica 24-hour HepG2 Assay for Cell Loss (AID 2282908).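 As to AC50: fit in both directions so a hit may be cell loss or gain.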 The settings on record: high-content imaging. The procedure, abridged:
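Nuclear count serves as the viability measure: treated cells are fixed, permeabilized and labelled with Hoechst 33342, and six images per well are analysed to identify valid nuclei. Doses span 0.39–200 uM, and activity in either direction is scored against DMSO.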

Test [3] can be described thus: APR_HepG2_MicrotubuleCSK_24hr: Apredica 24-hour HepG2 Assay for Microtubule CSK Stabilty (AID 2282909). The settings on record: HepG2 microtubule cytoskeleton imaging, actives raise or lower the signal. In outline:
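Compounds were applied to HepG2 cells for 24 hours across 0.39–200 uM in duplicate, with final DMSO at 0.5% v/v. Fixed, permeabilized cells were labeled for alpha-tubulin and nuclei, and tubulin fluorescence was quantified by imaging, fitted bidirectionally against DMSO.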

The nature of test [4]: APR_HepG2_MitoticArrest_24hr: Apredica 24-hour HepG2 Assay for Mitotic Arrest (AID 2282910). The settings on record: high-content imaging, actives raise or lower the signal. In outline: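 HepG2, 24 hr dosing, 0.39–200 uM, 0.5% DMSO final. Formaldehyde-fixed, Triton-permeabilised, anti-phospho-histone H3 plus Hoechst. ArrayScan imaging at 20x; bidirectional fit vs DMSO baseline.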

Test [5] in a line: APR_HepG2_MitoMembPot_24hr: Apredica 24-hour HepG2 Assay for Mitochondrial Membrane Potential (AID 2282911). The settings on record: imaging, actives raise or lower the signal. In outline: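 HepG2 human liver cells were exposed 24 hr to compounds at 0.39–200 uM (final DMSO 0.5% v/v) in duplicate. MitoTracker Red CMXRos (250 nM, 30 min) was loaded before formaldehyde fixation; fluorescence was imaged by ArrayScan HCS and fitted bidirectionally versus DMSO.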

Test [6] is described as follows: APR_HepG2_MitoMass_24hr: Apredica 24-hour HepG2 Assay for Mitochondrial Mass (AID 2282912). The settings on record: high-content imaging, actives raise or lower the signal. The procedure, abridged: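 After 24 hr of treatment at 0.39 to 200 uM, HepG2 cells take up 250 nM MitoTracker Red CMXRos for 30 min and are then fixed with 3.7% formaldehyde. Per-well images are quantified, and any change in either direction is scored against solvent.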

Test [7] in a line: APR_HepG2_CellCycleArrest_72hr: Apredica 72-hour HepG2 Assay for Cell Cycle Arrest (AID 2282914). The settings on record: high-content imaging, actives raise or lower the signal. The procedure, abridged:
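HepG2 cells were exposed to compounds at 0.39–200 uM (0.5% v/v DMSO final, duplicates) for 72 hr, fixed in 3.7% formaldehyde, permeabilized and stained with Hoechst 33342. Nuclear DNA content was quantified by high-content imaging; gain or loss of signal was fitted bidirectionally against DMSO.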

Test [8] can be described thus: APR_HepG2_CellLoss_72hr: Apredica 72-hour HepG2 Assay for Cell Loss (AID 2282915). The settings on record: high-content imaging. The procedure, abridged:
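HepG2 cells exposed 72 h to compound at 0.39–200 uM (10 concentrations, duplicate) in 0.5% DMSO. Fixed with 3.7% formaldehyde and Hoechst 33342-stained. Imaged at 20x; nuclear count gives cell number, fitted bidirectionally versus DMSO.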

Test [9] in a line: APR_HepG2_P-H2AX_72hr: Apredica 72-hour HepG2 Assay for H2AX Phosphorylation (AID 2282916).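 Also: phospho-histone H2A.x immunostain intensity per cell marking DNA damage.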 The settings on record: imaging, actives raise or lower the signal. The procedure, abridged: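 Human hepatoma HepG2 cells are dosed across ten concentrations (0.39 to 200 uM, 0.5% v/v DMSO) and incubated 72 hr. Phospho-histone H2A.x is then detected by antibody staining alongside c-Jun and Hoechst, and quantified by automated fluorescence imaging.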

A short description of test [10]: APR_HepG2_MitoMembPot_72hr: Apredica 72-hour HepG2 Assay for Mitochondrial Membrane Potential (AID 2282917). The settings on record: imaging, actives raise or lower the signal. The procedure, abridged:
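HepG2 cells dosed 72 hr with compound at 0.39–200 uM in duplicate, 0.5% v/v DMSO final. Mitochondria stained with 250 nM MitoTracker Red CMXRos for 30 min before formaldehyde fixation, imaged by high-content fluorescence; bidirectional fit versus DMSO.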

Test [11] in a line: APR_HepG2_MitoticArrest_72hr: Apredica 72-hour HepG2 Assay for Mitotic Arrest (AID 2282918). The settings on record: high-content imaging, actives raise or lower the signal. In outline: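 HepG2 cells were exposed for 72 hr to compound at 0.39–200 uM (10 concentrations, duplicate) in 0.5% v/v DMSO, fixed in 3.7% formaldehyde, immunostained for phospho-histone H3 with Hoechst 33342 and imaged by high-content fluorescence; bidirectional fits versus DMSO.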

A short description of test [12]: APR_HepG2_MicrotubuleCSK_72hr: Apredica 72-hour HepG2 Assay for Microtubule CSK Stabilty (AID 2282919). The settings on record: HepG2 microtubule cytoskeleton, high-content imaging, actives raise or lower the signal. The procedure, abridged: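 HepG2, 72 hr cmpd exposure, 0.39–200 uM (10 pts, duplicate), 0.5% DMSO. 3.7% formaldehyde fix, 0.5% Triton perm, anti-alpha-tubulin/Cy5 plus Hoechst. HCS fluorescence intensity; bidirectional fit vs DMSO baseline; taxol as positive control.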

A short description of test [13]: APR_HepG2_P-H2AX_24hr: Apredica 24-hour HepG2 Assay for H2AX Phosphorylation (AID 2282920). The settings on record: high-content imaging, actives raise or lower the signal. The procedure, abridged:
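HepG2 human liver cells were exposed for 24 hr to compounds at 0.39–200 uM in duplicate, with 0.5% v/v DMSO final. Fixed cells were immunostained for phospho-histone H2A.x plus Hoechst 33342, imaged by HCS fluorescence, and fitted bidirectionally against DMSO.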

Test [14] can be described thus: APR_HepG2_StressKinase_72hr: Apredica 72-hour HepG2 Assay for Stress Kinase (AID 2282921). The settings on record: HepG2 stress kinase (phospho-c-Jun) imaging, actives raise or lower the signal. The procedure, abridged: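 After a 72 h compound treatment spanning 0.39 to 200 uM, formaldehyde-fixed cells are labelled for phosphorylated c-Jun and nuclei, imaged by automated fluorescence microscopy, and activity is fitted in both directions relative to DMSO controls.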

Test [15] is described as follows: APR_HepG2_StressKinase_24hr: Apredica 24-hour HepG2 Assay for Stress Kinase (AID 2282922). The settings on record: HepG2 stress kinase (phospho-c-Jun) imaging, actives raise or lower the signal. The procedure, abridged:
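Read-out: phospho-c-Jun immunofluorescence (Cy3 secondary) quantified by high-content imaging at 20x, nuclei defined by Hoechst 33342. Human HepG2 liver cells dosed 24 hr, 0.39–200 uM, DMSO 0.5% v/v; gain or loss of signal fitted relative to DMSO.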

The nature of test [16]: APR_HepG2_MitoMass_72hr: Apredica 72-hour HepG2 Assay for Mitochondrial Mass (AID 2282924).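 Also: MitoTracker Red CMXRos stain intensity per cell imaged as mitochondrial mass.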 The settings on record: high-content imaging, actives raise or lower the signal. The procedure, abridged:
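Read-out: MitoTracker Red fluorescence intensity from automated imaging (20x, six fields per well) in human HepG2 liver cells. Dosing ran 72 hr, 0.39–200 uM, 0.5% DMSO; bidirectional curve fitting versus DMSO baseline.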

Test [17] can be described thus: APR_HepG2_NuclearSize_72hr: Apredica 72-hour HepG2 Assay for Nuclear Size (AID 2282925). The settings on record: high-content imaging, actives raise or lower the signal. In outline: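 Read-out: nuclear diameter from Hoechst 33342 images (ArrayScan, 20x, six fields/well), via cell-cycle image analysis. HepG2 were dosed 0.39–200 uM for 72 hr in 0.5% DMSO. Bidirectional fit relative to DMSO.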

A short description of test [18]: APR_HepG2_p53Act_24hr: Apredica 24-hour HepG2 Assay for p53 Activation (AID 2282913).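 Also: p53 protein immunofluorescence averaged per cell in HepG2 with Hoechst nuclei.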 The settings on record: high-content imaging, actives raise or lower the signal. The procedure, abridged: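 HepG2 cells exposed 24 hr to compounds at 0.39–200 uM (10 concentrations, duplicate), final DMSO 0.5% v/v. After formaldehyde fixation and Triton permeabilization, p53 was immunolabeled (sheep anti-p53, Cy5 secondary) with Hoechst 33342 nuclear counterstain, then imaged by high-content fluorescence microscopy.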

The nature of test [19]: APR_HepG2_p53Act_72hr: Apredica 72-hour HepG2 Assay for p53 Activation (AID 2282923).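 Also: average cellular p53 protein immunofluorescence intensity in HepG2 cells.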 The settings on record: high-content imaging, actives raise or lower the signal. In outline: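 Imaging-based endpoint: after 72 hr compound exposure (up to 200 uM, 0.5% DMSO), fixed and permeabilized monolayers were labelled with anti-p53 antibody and imaged; signal change in either direction was fitted relative to DMSO controls.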

A short description of test [20]: ATG_CRE_CIS: Attagene CIS-FACTORIAL HepG2 Assay for human cAMP Responsive Element (CRE) binding protein 3 (AID 2282926). The settings on record: HepG2 CRE cis-reporter, Attagene multiplexed mRNA; actives raise or lower the signal. The procedure, abridged:
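Capillary electrophoresis of 6-FAM-labelled, HpaI-digested PCR products quantified reporter transcripts. These came from HepG2 transiently transfected with cis-element reporters and exposed to test chemicals for 24 hours, with DMSO defining baseline activity.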

Structures are written as SMILES. “And” between values parts separate entries of the source, which are not always exact repeats. Identical values can stand only once. Some compounds were tested as several samples or in several runs, with calls that do not always agree. The source made the active and inactive calls. The calls were made as follows: active = hit-call score of the fitted dose curve at least 0.9, where 1 is the maximum; inactive = score below 0.9.

As to `S=C(S)NCCNC(=S)S.[Mn+2].[S-]C([S-])=NCCN=C([S-])[S-].[Zn+2]`, the molecule was called inactive in [1], in [2], in test [3], in test [4], in test [5] and in [6]. Further, the call in [7], in test [8], in test [9], in test [10], in [11] and in [12] was inactive. The outcome in test [14], in [15], in test [16] and in test [17] was inactive. For the same molecule, the AC50 in [2] was 50.1 µM (active) [middle of 4 runs]; in [4], 55.2 µM (active) and 107 µM (active); in test [7] it was 53.5 µM (active) and 51.5 µM (active); in [8], 46.5 µM (active) [middle of 5 runs]; in test [9], 50 µM (active) [middle of 6 runs]; in test [11], 51.9 µM (active) [middle of 5 runs]. Also, the AC50 in [13] is 50 µM (active) [middle of 7 runs]; in test [14] it was 39.8 µM (active); in test [15], 40.9 µM (active) and 82.9 µM (active); in test [16], 31.4 µM (active) and 52.5 µM (active) and 169 µM (active); in [17], 80.6 µM (active).

With `CSC(=O)c1cccc2nnsc12`, the outcome in [1], in test [2], in test [3], in test [4], in [5] and in [6] was inactive. The outcome in test [18], in [7], in [8], in [9], in [10] and in [11] was inactive. Also, the molecule was classed as inactive in test [12], in [13], in test [14], in test [15], in [19] and in [16]. The outcome in test [17] and in [20] was inactive.

Turning to `CC(C)CCCCCCc1ccc(O)cc1`, the outcome in [1], in [18], in [10], in test [14], in test [15] and in test [17] was inactive. In addition, the AC50 was 26.8 µM (active) in test [2]; 65.4 µM (active) in test [3]; 26.3 µM (active) in test [4]; 115 µM (active) in test [5]; 34.5 µM (active) in test [6]; 123 µM (active) in test [7]. Further, the AC50 in test [8] is 28.8 µM (active); in [9], 30.1 µM (active); in test [11] it was 30.9 µM (active); in test [12] it was 62.1 µM (active); in [13], 100 µM (active); in test [16], 21.4 µM (active).
